Screening results deposited in PubChem BioAssay by several laboratories.
MEKK2 WT-MEK5: raises or lowers MEK5 binding to wildtype human MEKK2 PB1 domain. 1.1% of 290,000 active. AID 1531. bead flow cytometry, Alexa488-MEK5 binding to MEKK2 WT; actives lie on both sides. binding response (% of control), % at 10 µM; in the data active = binding response below about 67% or above about 130%
UBC13 polyUb: human UBC13 polyubiquitination inhibition; AID 485273; P61088; inhibition, % at 20 µM; UBC13 polyubiquitin chain formation, TR-FRET; 0.47% of 330,000 active; in the data active = inhibition above about 45%, passing the limit was not always enough
Target sequence (P61088 whole entry, looked up): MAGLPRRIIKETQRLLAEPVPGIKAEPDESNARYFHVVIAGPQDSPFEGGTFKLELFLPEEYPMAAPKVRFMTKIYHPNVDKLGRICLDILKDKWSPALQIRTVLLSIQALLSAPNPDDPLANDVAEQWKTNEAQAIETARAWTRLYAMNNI
MEKK2 mut-MEK5: signal of MEK5 binding to mutant human MEKK2 PB1 domain | 0.35% of 290,000 active | percent response, % at 10 µM | bead flow cytometry, Alexa488-MEK5 binding to MEKK2 mutant; in the data active = percent response above about 24%, passing the limit was not always enough
MEKK3 PB1 HTS: modulators (inhibitors or enhancers) of MEK5 binding to human MEKK3 PB1 domain | bead-based flow cytometry, Alexa488-MEK5 binding to MEKK3; actives lie on both sides; 0 = blocked by unlabeled MEK5, 100 = vehicle | binding response (% of control), % at 10 µM | 1.4% of 290,000 active | AID 1529;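 active = binding response more than 3 SD above or below the average of its plate-row segment, actives on both sides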;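 also: Alexa488 bead fluorescence after subtracting the streptavidin-only scavenger bead signal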
* hit, by the source's call; · = no result shown; ! = repeats disagree; [ ] = dose if it differs, or a comment. Compounds with a hit are over-represented: about 2.3% of the library has one in this group of screens.

SMILES | MEKK2 WT-MEK5 | UBC13 polyUb | MEKK2 mut-MEK5 | MEKK3 PB1 HTS
C#CCOCCOCCOCCNc1nc(N2CCN(C(=O)CCCCCCCCCCNC(=O)[C@H]([C@@H](C)CC)n3cc(CCCCCN)nn3)CC2)nc(N2CCN(C(=O)CCCCCCCCCCNC(=O)[C@@H]([C@H](C)CC)n3cc(CCCCCN)nn3)CC2)n1 | · | 123* | · | ·
Cc1ccc(-c2cc(-c3ccccc3)no2)cc1 | · | 4 | · | ·
Cc1cc(N2CCCC2)c(C)cc1C=O | -46* | -2 | -6 | 95
CCn1c(=O)cc(SCC(=O)NCCCN2CCC(C)CC2)c2ccccc21 | 100 | 22 | 0 | 102
CC(=O)N1c2ccc(S(=O)(=O)N3CCCCC3)cc2CC1C(=O)NCc1cccc(Cl)c1 (configuration not stated) | 107 | -4 | 10 | 106
COC(=O)c1sc2cc([N+](=O)[O-])cc(SCC(C)C)c2c1N | 9.0* | -48 | 7 | 99
CC1Cc2cc(S(=O)(=O)N3CCC(C(N)=O)CC3)ccc2N1C(=O)C1CC1 (configuration not stated) | 0.0*[inhibitor] | -12 | -17 | 2.0*[inhibitor]
CC1CCN(CCCNC(=O)c2cc3c(s2)-c2ccccc2OC3)CC1 | 134* | 35 | 11 | 104
C#CCOCCOCCOCCNc1nc(N2CCN(C(=O)CCCCCCCCCCNC(=O)[C@H]([C@@H](C)CC)n3cc(CCCCN=C(N)N)nn3)CC2)nc(N2CCN(C(=O)CCCCCCCCCCNC(=O)[C@H](CO)n3cc(CCCCCN)nn3)CC2)n1 | · | 123* | · | ·
CC1CCCC(NC(=O)COC(=O)CCC(=O)c2ccc(F)cc2)C1C (configuration not stated) | · | -3 | · | ·
CC(=O)c1sc(N/N=C2\CC3CC2C(C)C3(C)C)nc1C (configuration not stated) | 101 | -4 | 5 | 103
Cc1ccc2oc(=O)c3cc(C(=O)NCCCN4CC(C)CC(C)C4)sc3c2c1 (configuration not stated) | 142* | 18 | 13 | 101
Cc1ccc(S(=O)(=O)Nc2ccc(-c3nnc(SCc4ccccc4Cl)o3)cc2)cc1 | 97 | -10 | -2 | 101
CC(=O)Nc1ccc(NC(=O)CSc2nnc3ccc(-c4cccnc4)nn23)cc1 | · | 0 | · | ·
CN(C(=O)CSc1nnc(COc2ccccc2F)n1N)C1CCS(=O)(=O)C1 (configuration not stated) | · | 4 | · | ·
C/C(=N\NC(=O)Cc1c(C)[nH][nH]c1=O)c1ccc(Cl)c(Cl)c1 | 99 | -2 | -2 | 100
O=C(CSC(=S)N1CCOCC1)Nc1ncc2c(n1)CC(c1ccco1)CC2=O (configuration not stated) | 113 | 5 | 14 | 113
CC(C)N1CCc2c(sc(NC(=S)NC(=O)c3ccccc3)c2C#N)C1 | 87 | -35 | 0 | 89
CC(=O)N1CC(C)Sc2ccc(S(=O)(=O)NC(C)c3ccccc3)cc21 (configuration not stated) | 64*[inhibitor] | -8 | -21 | 80*[inhibitor]
Cc1ccc(NC(=O)CN(C)C(=O)Cc2c(Cl)cccc2Cl)cc1 | 95 | 1 | 1 | 101
CCN1CCN(c2ccc(S(=O)(=O)N3CCCCC3)cc2NC(=O)CC(C)c2ccccc2)CC1 (configuration not stated) | · | 6 | · | ·
CC(OC(=O)c1ccccc1C(=O)N(C)C1CCCCC1)C(=O)NC1(C#N)CCCCC1 (configuration not stated) | · | -10 | · | ·
CCCCN(C)CCNC(=O)c1cc2c(-c3ccccc3F)nn(C)c2s1 | 122 | 29 | 14 | 102
Oc1c(/C=C/C=C/C=Nc2ccccc2)sc(=S)n1Cc1ccccc1 | · | -20 | 0 | 21*[inhibitor]
O=C(CN1CCN(c2ccc(O)cc2)CC1)Nc1cc([N+](=O)[O-])ccc1Cl | 15* | 8 | 19 | 96
SMILES | MEKK2 WT-MEK5 | UBC13 polyUb | MEKK2 mut-MEK5 | MEKK3 PB1 HTS
CC(=O)c1cc(CN2CCN(Cc3ccccc3)C(CCO)C2)cs1 (configuration not stated) | 114 | -8 | 17 | 106
CC[C@H](C)[C@@H](NC(=O)O[C@@H]1C(=O)c2cc(Br)ccc2O[C@H]1c1ccc2c(c1)OCO2)C(=O)OC | 95 | · | -4 | 78*[inhibitor]
Cc1cccc(C(=O)N/C(=C\c2ccc(C)o2)C(=O)O)c1 | -3.0* | 12 | 2 | 98
CSc1ccccc1OCc1cc(C(=O)N(C)C(C)c2nc(C)cs2)no1 (configuration not stated) | 108 | 7 | 5 | 102
COC(=O)CSc1nc(-c2ccc(F)cc2)cc(C(F)(F)F)n1 | 102 | 6 | 4 | 93
COc1cc2c(cc1NC(=O)CN1C(=O)NC3(CCc4ccccc43)C1=O)oc1ccccc12 (configuration not stated) | 10* | 4 | -4 | 112
Cc1ccc2c(c1)c(C)c(C)n2CC(O)CN1CCOCC1 (configuration not stated) | -5.0*[inhibitor] | 0 | 6 | 93
COc1ccc2nc(/C(C#N)=C\c3ccc(C(=O)O)cc3)[nH]c2c1 | 7.0* | -6 | 44 | 81
CCCN1CCc2c(sc(NC(=S)NC(=O)c3ccccc3)c2C#N)C1 | 0.0* | -59 | 8 | 95
O=C(C1CCN(Cc2ccc(Cl)cc2)CC1)N1CCN(C(c2ccccc2)c2ccccc2)CC1 | 145* | -1 | 49 | 106
COc1ccccc1-c1nc2ccccc2c(=O)n1NC(=O)c1cccs1 | 103 | -17 | -1 | 91
CC(=O)CCCCn1cnc2c1c(=O)n(C)c(=O)n2C | -14*! | -1 | -7 | 90
COc1cc(OC)c2c(-c3ccccc3)cc(=O)oc2c1C(CC(=O)N1CCN(c2ccccc2)CC1)c1ccc2c(c1)OCO2 (configuration not stated) | 145* | · | 0 | 131*
O=C(CN1C(=O)c2ccccc2S1(=O)=O)NCc1ccc(F)cc1 | 94 | -2 | -6 | 72*[inhibitor]
Cc1c(C)n(C)c2ccc(C(=O)NCCCN3CCCCC3C)cc12 (configuration not stated) | 178* | 18 | 35* | 108
CCOc1ccc(N(C(=O)c2snc(C(N)=O)c2N)C(C(=O)NCC2CCCO2)c2ccco2)cc1 (configuration not stated) | 102 | 79* | 3 | 101
CCn1c(CCNC(=O)c2cccs2)nnc1SCC(=O)Nc1ccc(Cl)cc1 | 101 | 1 | 0 | 95
CC(C)c1ccc2[nH]c(O)c(N=NC(=S)NCCc3ccccc3)c2c1 | 106 | -6 | 11 | 104
O=C(O)CCNc1cc(N2CCN(C(=O)c3ccco3)CC2)c2noc3c2c1C(=O)c1ccccc1-3 | 48*[inhibitor] | -140 | -17 | 63*[inhibitor]
Cc1cccc(-n2ccc(=O)c(C(=O)Nc3ccc(S(=O)(=O)Nc4nccc(C)n4)cc3)n2)c1 | 104 | -6 | 2 | 101
CN1C/C(=C\c2ccc(N3CCOCC3)cc2)C(=O)/C(=C/c2ccc(N3CCOCC3)cc2)C1 | 81 | -59 | -4 | 89
Cc1cc(-c2csc(NCc3ccccc3)n2)c(C)n1C | -10* | · | 1 | 84
CCOc1ccc(OCc2cccc(C(=O)N3CCOCC3)c2)cc1 | · | 7 | · | ·
Cc1ccc(CCN2CC(C(=O)NC(C)C)CC2=O)cc1 (configuration not stated) | 100 | 6 | 1 | 99
Cc1cccc(NC(=O)CSc2nsc(SCC(=O)Nc3cccc(C)c3)c2C#N)c1 | 29* | -9 | 39 | 105
